# PubChem BioAssay AID434973 (Sanford-Burnham Center for Chemical Genomics, 2010)
# Hit rate of the full screen: of about 330,000 compounds, about 4,900 (1.5%) were called active. This is one part of a sample in which actives are shown more often than they occur. A number with no mark means an inactive call.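 Rule for the calls: active = inhibition above about 50% at the single test dose (limit read from the data); inactive = the rest.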
# Molecular target: Sentrin-specific protease 7 (Homo sapiens) (UniProt Q9BQF6)
# Test: blockers of human SENP7 peptidase activity – biochemical, luminescence, uHTS, primary screen (AID 434973);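 note: plate controls were DMSO with enzyme for no effect and no enzyme buffer wells for full effect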
# Conditions: recombinant SENP7, Z-RLRGG-aminoluciferin luminescence, 40 min; at 5 µM; stronger effect = higher value
row,SMILES,inhibition
1,Oc1ccc(N=Nc2nccs2)c(O)c1,74.3% (active)
2,Cc1cc(=O)[nH]c(S)c1C#N,7.81%
3,CCCS(=O)(=O)N1CCC(C(=O)NCCCN(C)Cc2ccccc2)CC1,-8.04%
4,O=C(N/N=C/c1cccc(O)c1)c1cc2c(ccc3ccccc32)o1,-13.1%
5,CCO/N=C(/C)c1c(O)cc(-c2ccccc2)n(-c2ccccc2)c1=O,0.576%
6,CCOC(=O)c1c(N)sc2c1CCCC2=O,-8.61%
7,Cc1ccc(C)c(C(=O)N2CCC(n3nccc3NC(=O)C3CC3)CC2)c1,0.772%
8,COc1ccccc1C(=O)Nc1ccc(NC(=O)c2ccco2)c(C)c1,50.6% (active)
9,O=C1C2C3C=CC(C3)C2C(=O)N1c1ccc(S(=O)(=O)Nc2nccs2)cc1 (stereo not given),4.27%
10,COC(=O)c1ccc(-n2cnc3ccccc32)nc1,-0.937%
11,CC(C)CCNC(=O)c1ccc2c(Cl)c3c(nc2c1)CCC3,84.1% (active)
12,CCc1ccc(NC(=O)CN2C(=O)COc3ccc(S(=O)(=O)N4CCCC4)cc32)cc1,2.36%
13,CS(=O)(=O)n1nc(-c2ccco2)nc1N,3.45%
14,c1ccc(Nc2nc(-c3ccncc3)cs2)nc1,85.5% (active)
15,COCCCNC(=O)[C@H]1N2C(=O)c3ccccc3C2SC1(C)C (stereo not given in full),-7.11%
16,O=[N+]([O-])c1ccc2c(c1)Nc1nc3ccccc3nc1N2,-3.53%
17,CCc1ccc(Oc2coc3cc(O)ccc3c2=O)cc1,-2.69%
18,Cc1ccc2nc(-c3ccc(Br)cc3)cn2c1,89.3% (active)
19,CCCCC(=O)Nc1c2c(nn1-c1ccc([N+](=O)[O-])cc1)CS(=O)(=O)C2,-1.87%
20,CCOc1ccc(S(=O)(=O)Nc2nc3cc(OC)ccc3s2)cc1,6.2%
21,Cc1ccnc(NC(=O)CNC(=O)c2ccccc2)c1,-1.59%
22,O=C(COC(=O)c1ccncc1)Nc1ccc2c(c1)OCO2,-10.3%
23,CCCc1ccc(OCCNC(=O)c2ccco2)cc1,-0.541%
24,Cc1nc2nc(CSc3nc4ccccc4s3)cc(=O)n2[nH]1,-13.3%
25,O=C(Nc1ccccc1F)c1ccc2c(c1)OCO2,67.5% (active)

row,SMILES,inhibition
1,O=C(CSc1ncn[nH]1)Nc1ccnc2ccccc12,11.7%
2,O=C1CC2(CCCC2)C(=O)N1CN1CCN(S(=O)(=O)c2ccc(F)cc2F)CC1,-8.48%
3,CCCCCc1ccc(-c2ccc(C(=O)O)cc2)nc1,92.8% (active)
4,CCOc1ccc(NC(=S)N2CCC(NC(=O)c3ccccc3)CC2)cc1,-5.22%
5,O=C(N/N=C/c1ccc(Cl)c(Cl)c1)c1ccc2nc[nH]c2c1,-0.0621%
6,CCc1ccccc1OCC(=O)Nc1ccc(C)c(S(=O)(=O)N2CCCCCC2)c1,1.37%
7,O=C(CN1C(=O)NC2(CCCCC2)C1=O)N1CCN(C(=O)c2cccs2)CC1,-1.61%
8,Cc1ccc(SCC(=O)Nc2ncc(C)s2)cc1,-2.81%
9,Cc1ccc(NC(=O)Nc2nnc(-c3ccncc3)s2)cc1,-3.06%
10,O=C(Nc1ncc([N+](=O)[O-])s1)C1COc2ccccc2O1 (stereo not given),96.7% (active)
11,Clc1ccc(Nc2ccc3ccccc3n2)cc1,89.6% (active)
12,CNC(=O)c1c(NC(NC(=O)c2ccco2)C(=O)c2ccc(Cl)cc2)sc2c1CCCC2 (stereo not given),3.25%
13,COc1cc(/C=C(\C#N)c2nc3ccccc3[nH]2)ccc1O,93.7% (active)
14,COc1cc(C(=O)NCc2nnc(SCC(=O)Nc3nc4ccc(C)cc4s3)o2)cc(OC)c1OC,3.97%
15,Nc1ccc(N=Nc2ccccc2Cl)c(N)n1,82.3% (active)
16,C=CCN(c1ccc(C(=O)Nc2cc(C)cc(C)c2)cc1)S(C)(=O)=O,6.36%
17,O=S(=O)(c1cccc(-c2nnc(SC(F)F)n2-c2ccccc2)c1)N1CCCCC1,1.56%
18,CC(=O)Nc1ccccc1NC(=O)c1cc(C)cc(C)c1,2.28%
19,Cc1cccc(S(=O)(=O)N2CN(CC3CCCO3)c3nc4ccccc4nc32)c1 (stereo not given),-0.481%
20,O=C1CN(C(=O)c2ccccc2F)C(c2ccc(F)cc2)c2cc(F)ccc2N1 (stereo not given),-0.54%
21,COC(=O)C(=Nc1ccccc1)/C(C(=O)C(=O)N(C)c1ccccc1)=C(\O)c1ccc(Cl)cc1,-1.49%
22,O=C(Nc1ccccc1-c1nc2ccccc2[nH]c1=O)c1cccs1,-0.595%
23,O=C(Cn1cnc2ccccc2c1=O)NNC(=O)c1ccccc1F,-11%
24,CC(C)NC(=O)c1ccc(Sc2ccccc2)c([N+](=O)[O-])c1,4.52%
25,CN(C)NC(=O)C(NC(=O)c1ccc(N)cc1)C12CC3CC(CC(C3)C1)C2 (stereo not given),-0.0401%
